Compounds without any hit were thinned out: in the full panel of roughly 79,000, 15% have a hit. Cut-off read from the data, not from the text of the source: active = growth inhibition above about 70%; inactive = the rest.
Legend:
[1] = NCI Yeast Anticancer Drug Screen. Data for the rad50 strain (AID 155);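 note: 0% = growth of vehicle-only cultures of the same strain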; settings: S. cerevisiae rad50 strain growth inhibition; at 50.0 µM; active compounds read high
Outline: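 Cells are treated with compound, grown, and their growth is then scored against vehicle-only cultures of the same repair-deficient yeast strain.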

[2] = NCI Yeast Anticancer Drug Screen. Data for the mec2-1 strain (AID 157); settings: S. cerevisiae mec2-1 strain, at 50.0 µM, active compounds read high
Outline: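 mec2-1 yeast strain, carrying an alteration in DNA damage repair or cell cycle control, was exposed to compounds; growth inhibition was measured relative to vehicle-treated controls.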

[3] = NCI Yeast Anticancer Drug Screen. Data for the sgs1 mgt1 strain (AID 161);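 note: 0% = growth of cultures given vehicle only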; settings: S. cerevisiae sgs1 mgt1 strain, at 50.0 µM, active compounds read high
Outline: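 Percent growth inhibition was derived by comparing compound-exposed mutant yeast with vehicle-exposed cultures. The strain carries alterations in DNA damage repair.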

[4] = NCI Yeast Anticancer Drug Screen. Data for the cln2 rad14 strain (AID 165);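 note: 0% = growth equal to vehicle treated cultures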; settings: S. cerevisiae cln2 rad14 strain, at 50.0 µM, active compounds read high
Outline: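 Yeast carrying cln2 and rad14 alterations (cell cycle control and DNA damage repair) were exposed to compounds. Growth inhibition was measured against vehicle-treated controls.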

[5] = NCI Yeast Anticancer Drug Screen. Data for the bub3 strain (AID 167); settings: S. cerevisiae bub3 mutant strain, at 50.0 µM, active compounds read high
Outline: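 Part of a panel of yeast mutants defective in DNA damage repair or cell cycle regulation. Each strain is grown with compound, and inhibition is calculated relative to solvent-treated cultures.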

[6] = NCI Yeast Anticancer Drug Screen. Data for the mlh1 rad18 strain (AID 175); settings: S. cerevisiae mlh1 rad18 strain growth inhibition; at 50.0 µM; active compounds read high
Outline: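 Growth inhibition of the yeast strain was measured after compound exposure and expressed relative to vehicle-treated controls. The strain carries defined defects in DNA damage repair.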

Measured: growth inhibition

Nc1ncnc2c1nc(-c1ccccc1)n2C1OC(CO)C(O)C1O (stereo not given)
inactive: [1] 27.4% | [2] 35.2% | [3] -10.7% | [4] 9.75% | [5] 35.5% | [6] 34.4%

C[n+]1cccc(NC(=O)COc2ccc(Cl)c(Cl)c2)c1
inactive: [1] 15.3% | [2] 3.95% | [3] -5.4% | [4] -18% | [5] -1.75% | [6] 21.5%

CC(C)c1ccc(O)c(Cc2cc(C(C)C)cc(Cc3cc(C(C)C)ccc3O)c2O)c1
inactive: [1] -14.3% | [2] -3.2% | [3] -10.2% | [4] 4.6% | [5] 1.1% | [6] -3.25%

N#Cc1ccc(NN=NCCCCCCl)cc1
inactive: [1] 22.7% | [2] -3.2% | [3] 1.25% | [4] 8.5% | [5] 15.8% | [6] 1.55%

C/C(=N\NC(=S)N1CCCC1)c1ccc[nH]1
inactive: [1] -6.55% | [2] 3.05% | [3] -0.05% | [4] -11.6% | [5] -7.75% | [6] -2.3%

C=CCc1cc(OC)c2c(c1)C(OC)CC(c1ccc(OC)c(OC)c1)O2 (stereo not given)
inactive: [1] -3.7% | [2] -34.3% | [3] -6.05% | [4] 12.6% | [5] -12.7% | [6] -17.9%

Cc1c(O)c2ccc3ccccc3c2oc1=O
inactive: [1] 5.4% | [2] 5.75% | [3] -7.05% | [4] -37.4% | [5] -47.4% | [6] -6.4%

c1ccc(C2=NOC(c3ccccc3)N2C23CC4CC(CC(C4)C2)C3)cc1 (stereo not given)
inactive: [1] 2.9% | [2] 4.4% | [3] -17.5% | [4] 24.4% | [5] -13% | [6] 36.1%

CN1CCN(C(=O)NC(C)(C)C)CC1
inactive: [1] -1.45% | [2] -6.6% | [3] -8.35% | [4] -88.8% | [5] -1.9% | [6] -17.7%

Cn1c(Cl)cn2c3nc4ccccc4nc3c(=O)c(C#N)c12
inactive: [1] 6.1% | [2] -29.2% | [3] -52.1% | [4] 1.3% | [5] -18.1% | [6] -4%

CC(=O)CC(=O)NN(C)C
inactive: [1] -4.8% | [2] -32.4% | [3] -28.9% | [4] 8.5% | [5] -36.4% | [6] 9.85%

CC(C)CCNCC(C)(C)OC(=O)c1ccc([N+](=O)[O-])cc1
inactive: [1] 34.6% | [2] 19.2% | [3] 51.9% | [4] 31.3% | [5] 30.4% | [6] 33.2%

COC(=O)C(CSSCC(C(=O)NC(Cc1ccccc1)C(=O)NCC(=O)OC(C)(C)C)N1C(=O)CCC1=O)NC(=O)OCc1ccccc1 (stereo not given)
inactive: [1] -29.2% | [2] 11.4% | [3] -5.45% | [4] -45.4% | [5] -51.4% | [6] 18.9%

Nc1nc(N)c2nn(-c3ccc(C(=O)O)cc3)nc2n1
inactive: [1] -13.6% | [2] 7.85% | [3] -5.15% | [4] -16.9% | [5] -11.2% | [6] 6.05%

O=C1C=C(N2CCCC2)c2ccccc21
inactive: [1] 15.4% | [2] -9.25% | [3] 3.85% | [4] -18.9% | [5] -27.6% | [6] 12.8%

Cc1ccc(C(=O)C2=CN=C3C(=O)N(c4ccccc4)N(C)C3(C)C2=N)cc1 (stereo not given)
inactive: [1] -4.65% | [2] 36.7% | [3] 11.2% | [4] 1.1% | [5] 4.9% | [6] 36.1%

O=C1c2ccccc2C(=O)N1NC1=NCCN1
inactive: [1] -12.6% | [2] -13.3% | [3] -13.1% | [4] 11.8% | [5] 5.5% | [6] -1.8%

CSc1cc(Cl)c(C)cc1S(=O)(=O)NC(=O)NNc1ccccn1
inactive: [1] -4.3% | [2] -1.6% | [3] 8.15% | [4] -2.05% | [5] -1.5% | [6] 21%

COc1cc(C)c(C(=O)c2ccccc2NS(=O)(=O)c2ccc(C)cc2)cc1OC
inactive: [1] 7.6% | [2] -0.7% | [3] -1.5% | [4] 22.6% | [5] -2.95% | [6] 9.1%

CCCCC1CC(c2ccc(Cl)cc2)=NO1 (stereo not given)
inactive: [1] 26.9% | [2] -7% | [3] 16.6% | [4] -1.55% | [5] 3.75% | [6] 20.2%
